# Potency and affinity values are given separately.
# Assays:
# Staphylococcus aureus = settings: Concentration 32 ug.mL-1;; ASSAY_TEST Inhibition of Bacterial Growth; detection method Absorption (OD600); MEDIA CAMHB; plate type 384well; NBS; CORNING #3640; time 18 hr
# Escherichia coli = settings: Concentration 32 ug.mL-1;; ASSAY_TEST Inhibition of Bacterial Growth; detection method Absorption (OD600); MEDIA CAMHB; plate type 384well; NBS; CORNING #3640; time 18 hr
SMILES,Inhibition (Staphylococcus aureus) [%],Inhibition (Escherichia coli) [%]
COC(=O)c1ccc(NC(=O)Cn2nc3c4cc(-c5ccc(Cl)cc5)nn4ccn3c2=O)cc1,1.97,4.04
CCOC(=O)c1ccc(NC(=O)Cn2nc3ccc(SC(C)(C)C)nn3c2=O)cc1,-4.89,-11.53
O=C(Cn1nc2ccc(Sc3cccc(F)c3)nn2c1=O)NCc1ccc(C(F)(F)F)cc1,12.64,-0.57
COc1ccc(OC)c(NC(=O)Cn2nc3ccc(-c4ccc(C)cc4)nn3c2=O)c1,-7.96,-11.89
CCc1ccc(N(Cc2cccc(F)c2)S(=O)(=O)c2cccn3c(CC)nnc23)cc1,13.65,-0.18
CC(C)Cn1c(=O)c2sccc2n2c(=O)n(Cc3cccc(Br)c3)nc12,8.88,-2.43
Cc1ccc(-c2ccc3nnc(CCC(=O)NCc4cccc(Br)c4)n3n2)cc1,12.72,-0.13
Cc1cc(C)cc(Nc2nc(C)cc3nn(CC(=O)NCc4ccco4)c(=O)n23)c1,4.89,-6.71
CC(C)c1nnc2c(=O)n(CC(=O)Nc3ccc(F)cc3)c3ccccc3n12,20.52,5.44
O=C(CSc1nnc2n(CC3CCCO3)c(=O)c3sccc3n12)Nc1ccc(F)cc1Cl (stereo unspecified),-6.42,-12.15
Cc1ccc(C)c(CSc2nnc3c(=O)n(-c4ccc(Br)cc4)ccn23)c1,3.9,-0.75
Cc1ccccc1Oc1nc2ccccc2n2c(=O)n(CC(=O)Nc3ccccc3C(F)(F)F)nc12,-0.26,-3.73
CCc1nnc2ccc(S(=O)(=O)N(Cc3ccccc3F)c3ccc(OC)cc3)cn12,11.76,-5.17
COc1cccc(CN(c2ccc(F)c(F)c2)S(=O)(=O)c2ccc3nnc(C)n3c2)c1,7.3,-2.88
C=Cc1ccc(CSc2nnc3c(=O)n(-c4ccc(Br)cc4)ccn23)cc1,2.47,-8.25
COc1ccc(CNC(=O)CCc2nnc3ccc(-c4ccccc4)nn23)cc1OC,1.5,-2.82
CCCCOc1ccc(-c2cc3c4nnc(SCC(=O)Nc5cc(C)ccc5C)n4ccn3n2)cc1,-14.19,-10.44

SMILES,Inhibition (Staphylococcus aureus) [%],Inhibition (Escherichia coli) [%]
COC(=O)c1sccc1NC(=O)Cn1nc2c(Oc3ccccc3)nc3ccccc3n2c1=O,9.09,0.17
COc1cc(OC)c(NC(=O)Cn2nc3c(SC4CCCCC4)nccn3c2=O)cc1Cl,7.52,-4.1
O=C(CSc1nc2ccccc2n2cnnc12)Nc1cc(C(F)(F)F)ccc1Cl,6.84,-4.72
CCc1nnc2c(S(=O)(=O)N(Cc3ccccc3C)c3ccc(Cl)cc3)cccn12,-22.93,-4.88
CC(C)Sc1ccc2nn(CC(=O)Nc3ccc(Cl)cc3F)c(=O)n2n1,9.58,-1.02
COc1ccc(NC(=O)CSc2nnc3c(=O)n(-c4cccc(F)c4)ccn23)cc1OC,3.1,-11.05
CC(=O)Nc1ccc(NC(=O)CSc2nc3ccccc3n3cnnc23)cc1,-1.2,2.28
CCOc1ccc(NC(=O)Cn2nc3c(Sc4ccc(C)cc4C)nccn3c2=O)cc1,0.32,-7.3
COC(=O)c1cccc(NC(=O)Cn2nc3c(Sc4ccc(C)cc4C)nccn3c2=O)c1,10.39,-5.72
O=C(Cn1nc2ccc(Sc3ccccc3)nn2c1=O)N1CCN(c2ccc(F)cc2)CC1,9.78,1.58
COc1ccc(NC(=O)Cn2nc3ccc(-c4ccccc4)nn3c2=O)cc1Cl,-3.72,-7.68
COc1ccc(NC(=O)Cn2nc3ccc(SCc4ccc(Cl)cc4)nn3c2=O)cc1,-5.92,-10.26
CCCNC(=O)Cn1nc2n(Cc3ccco3)c(=O)c3sccc3n2c1=O,2.17,-0.94
CCc1ccccc1NC(=O)Cn1nc2cc(C)nc(Nc3ccc(F)cc3)n2c1=O,8.34,-2.85
O=C(Cn1nc2c(SC3CCCCC3)nccn2c1=O)Nc1ccc(F)c(Cl)c1,-11.33,-12.19
COc1ccc(-c2cc3c4nn(CC(=O)Nc5cccc(C)c5)c(=O)n4ccn3n2)cc1,1.22,-1.93
